Data on 36 molecules can be found in PubChem BioAssay (EPA / NIEHS).

The structures appear in SMILES notation. “And” between values parts separate entries of the source, which are not always exact repeats. Equal values may be shown once. Results filed as inconclusive are left out. More than one record can exist for a structure, and the calls need not agree. The source made the active and inactive calls. How the source made its calls, unless noted: active means hit-call score of the fitted dose curve at least 0.9, where 1 is the maximum; inconclusive means response in the unintended direction; inactive means score below 0.9.

Androgen receptor (Homo sapiens), sequence (P10275 whole entry, looked up, the tested form may be a part): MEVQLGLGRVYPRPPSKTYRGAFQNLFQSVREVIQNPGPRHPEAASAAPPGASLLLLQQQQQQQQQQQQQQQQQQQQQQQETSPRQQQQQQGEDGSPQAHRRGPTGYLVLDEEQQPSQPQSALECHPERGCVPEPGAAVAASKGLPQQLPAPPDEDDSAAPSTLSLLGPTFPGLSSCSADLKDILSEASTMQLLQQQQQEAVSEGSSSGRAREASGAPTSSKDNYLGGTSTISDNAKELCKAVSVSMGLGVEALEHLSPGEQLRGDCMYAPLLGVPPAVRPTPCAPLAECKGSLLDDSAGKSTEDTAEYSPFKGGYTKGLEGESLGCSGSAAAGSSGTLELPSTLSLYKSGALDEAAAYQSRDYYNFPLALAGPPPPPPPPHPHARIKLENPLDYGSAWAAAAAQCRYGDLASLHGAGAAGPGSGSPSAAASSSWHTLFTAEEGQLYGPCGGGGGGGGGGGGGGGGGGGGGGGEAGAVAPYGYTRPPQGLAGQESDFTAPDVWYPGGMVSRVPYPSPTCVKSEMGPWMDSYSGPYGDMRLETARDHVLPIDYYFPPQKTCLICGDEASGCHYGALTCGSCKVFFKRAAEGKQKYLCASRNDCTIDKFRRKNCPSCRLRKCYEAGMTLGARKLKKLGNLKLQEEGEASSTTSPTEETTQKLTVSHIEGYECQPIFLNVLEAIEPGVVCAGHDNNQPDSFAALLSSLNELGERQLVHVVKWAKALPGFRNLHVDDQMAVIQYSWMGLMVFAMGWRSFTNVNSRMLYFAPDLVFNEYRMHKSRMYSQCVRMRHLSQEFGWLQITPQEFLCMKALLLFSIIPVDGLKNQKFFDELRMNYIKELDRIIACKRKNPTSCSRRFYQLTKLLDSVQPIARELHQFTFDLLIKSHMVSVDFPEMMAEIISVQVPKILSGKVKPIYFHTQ

The first assay concerns the target Androgen receptor (Homo sapiens) (UniProt P10275). The assay can be described thus: ATG_AR_TRANS: Attagene TRANS-FACTORIAL HepG2 Assay for human Androgen Receptor (AR) (AID 2282973). As to conditions: HepG2 Attagene TRANS-FACTORIAL AR reporter transcription. The essentials: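 HepG2 cells transiently transfected with AR-Gal4 chimera and GAL4-UAS reporter units; chemical exposure 24 h. Reporter mRNA quantified by RT-PCR with fluorescent labelling and capillary electrophoresis; gain-of-signal fitted against DMSO.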
As for `O=C(O)C(F)(F)C(F)(F)C(F)(F)OC(F)(C(F)(F)F)C(F)(F)F`, the call was inactive.
The same measure, in the same setting: the same measure for `NC(=O)C(F)(F)C(F)(F)C(F)(F)C(F)(F)C(F)(F)C(F)(F)C(F)(F)F`: “inactive”; for `FC(F)(F)C(F)(F)C(F)(F)C(F)(F)C(F)(F)C(F)(F)C(F)(F)Br`: “inactive”; for `FC(F)(F)C(F)(F)C(F)(F)C(F)(F)C(F)(F)CCI`: “inactive”.
On the same count and under the same terms, next, `O=S(=O)(OCC(F)F)C(F)(F)F`: “inactive”; `C=C(C)C(=O)OCC(F)(F)C(F)(F)C(F)(F)F`: “inactive”; `OCC(F)(F)C(F)(F)C(F)(F)C(F)(F)C(F)(F)C(F)(F)F`: “inactive”.
Still for that read-out and setting: next, `FC(F)(F)C(F)(F)C(F)(F)C(F)(F)C(F)(F)C(F)(F)C(F)(F)C(F)(F)CCS`: “inactive”; `O=C(O)C(F)(F)C(F)(F)C(F)(F)C(F)(F)F`: “inactive”.
Consider `OCCC(F)(F)C(F)(F)C(F)(F)C(F)(F)F`, for which the molecule was called inactive.
The same measure, in the same setting: the same measure for `OCC(F)(F)C(F)(F)C(F)(F)C(F)F`: “inactive”; for `C=CC(=O)OCC(F)(F)C(F)(F)C(F)(F)C(F)(F)COC(=O)C=C`: “inactive”; for `CCO[Si](CCC(F)(F)C(F)(F)C(F)(F)C(F)(F)C(F)(F)C(F)(F)F)(OCC)OCC`: “inactive”.
Still for that read-out and setting: next, `FC(F)(F)C(F)(F)CNCC(F)(F)C(F)(F)F`: “inactive”; `OCCCC(F)(F)C(F)(F)C(F)(F)F`: “inactive”.
Same read-out and setting: next, `O=S(=O)(O)C(F)(F)C(F)(F)C(F)(F)C(F)(F)C(F)(F)C(F)(F)C(F)(F)F`: “inactive”; `CCCCCCCCC(F)(F)C(F)(F)C(F)(F)C(F)(F)C(F)(F)C(F)(F)F`: “inactive”.
As to `OCC(F)(F)C(F)(F)C(F)(F)C(F)(F)C(F)(F)C(F)F`, the molecule was called inactive.
Same read-out and setting: next, `NC(=O)C(F)(F)C(F)(F)C(F)(F)C(F)F`: “inactive”.
In the case of `OCC(F)(F)C(F)(F)C(F)(F)CO`, the call was inactive.
In the case of `C=CC(F)(F)C(F)(F)C(F)(F)C(F)(F)C(F)(F)C(F)(F)C(F)(F)C(F)(F)F`, the molecule was classed as inactive.

The target of the next assay is Cytochrome P450 2C18 (Homo sapiens) (UniProt P33260). The assay can be described thus: NVS_ADME_hCYP2C18: NovaScreen (NVS) CYP450-related Enzyme Activity (ADME) Assay for human CYP2C18 (AID 2283103; active means hit-call score of the fitted dose curve at least 0.9, where 1 is the maximum; inactive means score below 0.9).
Cytochrome P450 2C18 (Homo sapiens), sequence (P33260 whole entry, looked up): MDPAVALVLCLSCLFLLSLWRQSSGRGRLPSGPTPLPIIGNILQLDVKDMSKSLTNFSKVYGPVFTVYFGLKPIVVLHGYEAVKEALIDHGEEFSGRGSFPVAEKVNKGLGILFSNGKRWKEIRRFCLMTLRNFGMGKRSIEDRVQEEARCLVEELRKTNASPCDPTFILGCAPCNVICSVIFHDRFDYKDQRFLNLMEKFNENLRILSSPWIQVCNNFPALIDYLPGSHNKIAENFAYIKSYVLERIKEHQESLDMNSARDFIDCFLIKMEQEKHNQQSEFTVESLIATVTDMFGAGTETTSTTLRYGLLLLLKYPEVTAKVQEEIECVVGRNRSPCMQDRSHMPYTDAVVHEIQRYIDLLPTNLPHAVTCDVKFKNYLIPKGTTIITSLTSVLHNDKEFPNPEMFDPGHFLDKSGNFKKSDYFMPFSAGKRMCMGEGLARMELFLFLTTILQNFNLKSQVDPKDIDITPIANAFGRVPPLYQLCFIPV
Details: not given
The essentials: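 Enzyme activity measured by fluorescence 0.5 h after compound addition, using recombinant CYP2C18 and a specific substrate. Actives from duplicate 10 uM screening were retested in concentration series (top 20 uM); acetonitrile served as negative baseline.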
As usually defined, the AC50 is the concentration giving half of the maximal activity seen. For the molecule `C#CCOC(=O)[C@@H](C)Oc1ccc(Oc2ncc(Cl)cc2F)cc1`, the AC50 was 2.13 µM (active).
Turning to `CC(=O)[C@H]1CC[C@H]2[C@@H]3CCC4=CC(=O)CC[C@]4(C)[C@H]3CC[C@]12C`, the call was inactive; the concentration at half-maximal activity (AC50) was 7.03 µM (active) and 2.27 µM (active).
With `S=C([S-])NCCNC(=S)[S-].[Mn+2]`, the AC50 was 10 µM (active).
Same read-out and setting: next, `C=CCOC(Cn1ccnc1)c1ccc(Cl)cc1Cl` (centres undefined): 0.427 µM (active); `Oc1ccc(C(c2ccc(O)cc2)C(Cl)(Cl)Cl)cc1`: 0.668 µM (active); `CCCCC(CC)CN1C(=O)C2C3C=CC(C3)C2C1=O` (centres undefined): 4.81 µM (active).
Same read-out and setting: next, `CSC(=O)c1cccc2nnsc12`: 3.8 µM (active).
For `CCCCC(CC)COC(=O)c1ccccc1C(=O)O` (centres undefined), the molecule was classed as inactive.
`CCOC(=O)NCCOc1ccc(Oc2ccccc2)cc1`: the AC50 was 4.5 µM (active).
`S=C(S)NCCNC(=S)S.[Mn+2].[S-]C([S-])=NCCN=C([S-])[S-].[Zn+2]`: the outcome was inactive.
On to `C#C[C@]1(O)CC[C@H]2[C@@H]3CCc4cc(O)ccc4[C@H]3CC[C@@]21C`, for which the AC50 was 1.46 µM (active) and 1.72 µM (active); the molecule was classed as inactive.
With `C[C@]12CC[C@@H]3c4ccc(O)cc4CC[C@H]3[C@@H]1CC[C@@H]2O`, the AC50 is 9.57 µM (active).
With `CCCCCOC(=O)COc1cc(N2C(=O)C3=C(CCCC3)C2=O)c(F)cc1Cl`, the outcome was inactive.
With `CC(C)(C)[C@@H](O)[C@@H](Cc1ccc(Cl)cc1)n1cncn1`, the half-maximal activity concentration (AC50) is 5.35 µM (active).
`CC(=O)O[C@]1(C(C)=O)CC[C@H]2[C@@H]3C=C(Cl)C4=CC(=O)[C@@H]5C[C@@H]5[C@]4(C)[C@H]3CC[C@@]21C`: the AC50 is 6.86 µM (active) and the outcome was inactive.
